From PubChem BioAssay AID492998 (Southern Research Specialized Biocontainment Screening …, 2010)
Among all 2,300 compounds or so, about 550 (24%) were called active. How the calls were made is not given here. Only a sample is shown. Measured potencies and affinities stand elsewhere.

Assay: Vero E6 cell cytotoxicity, dose response, cytotoxicity control for non-replicating M. tuberculosis project, secondary assay (AID 492998)
Details: series mostly up to 20 µM

Row | SMILES | outcome
1 | COc1ccccc1C1=NOC(COC(=O)c2ccc([N+](=O)[O-])cc2)C1 (configuration not stated) | inactive
2 | COCCNC(=O)c1cc2cc(Cl)cc(Cl)c2oc1=O | inactive
3 | Cc1cccc(OC(=O)c2sc3ncn(C)c(=O)c3c2C)c1 | inactive
4 | CCn1c2ccccc2c2cc(CNCc3ccc(OC)cc3OC)ccc21 | inactive
5 | O=C(COc1ccc(Cl)cc1)OCC(=O)N1CCCc2ccccc21 | inactive
6 | CC(C)(C)/C(O)=C/c1nc2ccccc2oc1=O | inactive
7 | COc1ccc(NC(=O)c2cnc(SC)nc2)cc1 | inactive
8 | COc1ccc(NC(=O)CO/N=C2/CCCc3nonc32)c(OC)c1 | inactive
9 | CCOC(=O)N1CCC(N2CCCC(C(=O)c3ccc4cc(OC)ccc4c3)C2)CC1 (configuration not stated) | inactive
10 | COc1ccc(C(=O)COC(=O)c2ccc(Cl)nc2)c(OC)c1 | inactive
11 | O=C(COC(=O)CC1CCCC1)Nc1ccc(OC(F)F)cc1 | inactive
12 | Cc1cc(C)cc(OC(=O)c2cccnc2)c1 | inactive
13 | CCCCOC(=O)c1ccc(OC(=O)c2cccnc2)cc1 | inactive
14 | CCc1cccc(OCCCn2ccnc2)c1 | inactive
15 | CN1/C(=C\C(=O)COC(=O)c2ccc([N+](=O)[O-])o2)C(C)(C)c2ccccc21 | inactive
16 | CN1/C(=C\C(=O)COC(=O)C2COc3ccccc3O2)C(C)(C)c2ccccc21 (configuration not stated) | inactive
17 | C=CC(=O)Oc1ccc(N2Cc3ccccc3C2=O)cc1 | inactive
18 | CC1=NN(C(=O)CCCc2ccccc2)C(O)(C(F)(F)F)C1 (configuration not stated) | inactive
19 | Cc1ccc(/C(O)=C/c2nc3ccccc3oc2=O)cc1 | inactive
20 | CN(CC(=O)Nc1ccc(Cl)cc1)C1CCCCC1 | inactive
21 | COc1ccc(OCCCC(=O)Nc2ccc(N3CCOCC3)cc2)cc1 | inactive
22 | CCOCCOC(=O)c1ccc(NC(=O)C2COc3ccccc3O2)cc1 (configuration not stated) | inactive
23 | CCOC(=O)COc1ccc2c(c1)c(C(C)=O)c(C)n2Cc1ccccc1 | inactive
24 | Cc1c(C(=O)N(C)C)sc2nc(-c3ccccn3)[nH]c(=O)c12 | inactive

Row | SMILES | outcome
25 | Cc1nnc(SCCC(=O)Nc2ccc(Cl)cc2)o1 | inactive
26 | CCOc1ccc2nc(/N=C/c3nc(-c4ccccc4)oc3O)sc2c1 | inactive
27 | CCOc1ccc(OCC(=O)Nc2nccs2)cc1 | inactive
28 | Cc1nc2ccc(OC(=O)c3ccccc3)cc2s1 | inactive
29 | O=C(COc1ccccc1)NNc1nc2ccccc2s1 | inactive
30 | CCCNC(=O)OCC12CC3CC(CC(C3)C1)C2 | inactive
31 | N=C1/C(=C/c2ccc(OC(=O)c3ccco3)cc2)C(=O)N=C2SC=CN12 | inactive
32 | c1ccc(CNCCC(Cc2ccccc2)c2ccco2)cc1 (configuration not stated) | inactive
33 | CC(C)(C)C(=O)/C=C/Nc1ccccc1O | inactive
34 | CC(=O)c1ccc(Sc2nnnn2-c2ccccc2)c([N+](=O)[O-])c1 | inactive
35 | Cc1cc(C)n(C(=O)c2ccc([N+](=O)[O-])cc2[N+](=O)[O-])n1 | inactive
36 | CC(=O)Nc1ccc(NC(=O)c2cc([N+](=O)[O-])cc([N+](=O)[O-])c2)cc1 | inactive
37 | O=C(NCc1cccs1)c1ccc([N+](=O)[O-])cc1 | inactive
38 | COc1ccc2cc(C(=O)NCc3ccccc3)c(=O)oc2c1 | inactive
39 | CC(C)OC(=O)c1cc(C(=O)c2cc(Cl)ccc2O)coc1=N | inactive
40 | O=C(NNc1ccc([N+](=O)[O-])cc1)C1CC1c1ccccc1 (configuration not stated) | inactive
41 | CC(C)(C)c1ccc(OCCC(=O)OCC(=O)NC2CC2)cc1 | inactive
42 | O=C(Oc1ccc(F)cc1)c1ccc2c(=O)n3c(nc2c1)CCC3 | inactive
43 | COC(=O)c1ccc(N2CCN(CCNC(=O)Nc3ccc(OC)cc3)CC2)cc1 | inactive
44 | C#CCSc1nnc(-c2ccc(O)cc2)o1 | inactive
45 | C#CCSc1nnc(-c2ccc(C)cc2)o1 | inactive
46 | Cc1cc(Cl)ccc1N(CC(=O)NCc1ccccc1)S(C)(=O)=O | inactive
47 | CCCCn1nnc(NC(=O)COc2ccc(Cl)c(C)c2)n1 | inactive
48 | O=C(COC(=O)CCc1c[nH]c2ccccc12)NCc1ccc(Cl)cc1 | inactive

Row | SMILES | outcome
49 | N#Cc1ccc(COC(=O)CCc2c[nH]c3ccccc23)cc1 | inactive
50 | COc1ccc(OC(=O)CCc2c[nH]c3ccccc23)cc1 | inactive
51 | O=C(COC(=O)CCc1c[nH]c2ccccc12)NCc1ccc2c(c1)OCO2 | inactive
52 | C=Cc1cccc(NC(=O)COc2ccccc2)c1 | inactive
53 | COc1ccc(Cc2nnc(SCc3ccc([N+](=O)[O-])cc3)o2)cc1 | inactive
54 | Cc1[nH]nc2c1C(c1ccc(-c3ccc(Cl)cc3)o1)C(C#N)=C(N)O2 (configuration not stated) | inactive
55 | O=C1/C(=C/c2ccco2)CCC1C1CCCC1 (configuration not stated) | inactive
56 | CC(NC(=O)COc1ccccc1F)C1CC2CCC1C2 (configuration not stated) | inactive
57 | CCOC(=O)c1ccc(NC(=O)CCSCCc2ccccn2)cc1 | inactive
58 | CCOc1ccc(-c2nc3ccccc3c(=O)o2)cc1 | inactive
59 | CCOC(=O)N1CCC(NS(=O)(=O)c2cc3c(cc2Cl)NC(=O)CO3)CC1 | inactive
60 | CCCNC(=O)N1CCC(c2ccc3c(c2)OCO3)CC1 | inactive
61 | COc1ccc(C2(O)CCN(CCCCOc3ccccc3)CC2)cc1 | inactive
62 | OCC1(CCOc2ccccc2)CCN(Cc2cc(Cl)ccc2O)CC1 | inactive
63 | COc1cccc2cc(C(=O)c3ccc([N+](=O)[O-])cc3)oc12 | inactive
64 | CC1COC(=O)C(NNc2ccc(Cl)c(Cl)c2)=N1 (configuration not stated) | inactive
65 | CC(=O)Nc1cccc(-c2nc3ccccc3c(=O)o2)c1 | inactive
66 | CC(C)Cc1cc(C(=O)Nc2ccc(F)cc2F)no1 | inactive
67 | CC(C)c1nnc(NC(=O)c2cc3cc(Br)ccc3oc2=O)s1 | inactive
68 | CCCC(=O)Nc1cccc(-c2nc3ccccc3c(=O)o2)c1 | inactive
69 | O=C(Oc1ccc(/C=N/O)cc1)c1ccccc1Cl | inactive
70 | CN1C(=O)/C(=C/c2cccc(Cl)c2)Sc2ccc(C(=O)N3CCCC3)cc21 | inactive
71 | O=C(O)CCCCCN1C(=O)/C(=C\c2ccncc2)SC1=S | inactive
72 | O=C(COC(=O)CCN1C(=O)/C(=C\C=C\c2ccccc2)SC1=S)Nc1cc(F)ccc1F | inactive

Row | SMILES | outcome
73 | O=C(NCCN1C(=O)S/C(=C\c2ccccc2F)C1=O)C1CCN(S(=O)(=O)c2cccs2)CC1 | inactive
74 | O=C(CC1CC2CCC1C2)NCc1cccs1 (configuration not stated) | inactive
75 | CCOc1ccc(-c2cc(CCCC(=O)NCCC(C)C)no2)cc1 | inactive
76 | Cc1ccc(N2C(=O)CC(Sc3nccc(C)n3)C2=O)cc1 (configuration not stated) | inactive
77 | Cc1cccc(C2=N/C(=C\c3cccnc3)C(=O)O2)c1 | inactive
78 | Cc1ccc(-c2noc(CCC(=O)Nc3cccc(C#N)c3)n2)cc1 | inactive
79 | CCNc1nc(NC(C)(C)C)nc(N2CCCCC2)n1 | inactive
80 | COc1cc(NC(=O)C/C(C)=N/NC(=O)c2cccs2)c(OC)cc1Cl | inactive
81 | O=C(OCC(=O)N1CCCc2ccccc21)c1ccc(S(=O)(=O)C(F)F)cc1 | inactive
82 | CCOC(=O)COc1ccc2c(c1)C(=O)CC(C)(c1cccnc1)O2 (configuration not stated) | inactive
83 | O=C(N/N=C\c1ccccc1OCc1ccccc1)c1ccco1 | inactive
84 | C/C(=N\NC(=O)c1cccs1)c1ccc2c(c1)OCO2 | inactive
85 | Cc1occc1C(=O)N/N=C/c1ccc[nH]1 | inactive
86 | O=C(Oc1cccc2cccnc12)c1ccc2c(c1)OCCO2 | inactive
87 | O=C(N/N=C/c1ccc[nH]1)c1ccc2c(c1)OCO2 | inactive
88 | CC(/C=C/c1ccccc1)=N\NC(=O)c1ccc2c(c1)OCCO2 | inactive
89 | COCCCn1c(=NC(=O)c2ccccc2)c(C#N)cc2c(=O)n3cccc(C)c3nc21 | inactive
90 | CCOC(=O)COc1c(-c2ccc(OC)cc2)oc2ccccc2c1=O | inactive
91 | O=C1CC(N2CCN(c3ccc(F)cc3)CC2)C(=O)N1Cc1ccccc1 (configuration not stated) | inactive
92 | O=C1NCC(O)=C1C=Nc1ccccc1O | inactive
93 | COC(=O)c1cccc(COC(=O)c2cc3ccccc3oc2=O)c1 | inactive
94 | CN(CCCCOc1ccc(F)cc1)Cc1ccccc1 | inactive
95 | O=C(Nc1ccn(Cc2ccccc2)n1)c1ccc(F)cc1 | inactive
96 | O=C(c1ccc([N+](=O)[O-])cc1[N+](=O)[O-])N1CCc2ccccc21 | inactive

Row | SMILES | outcome
97 | CCOC(=O)c1ccc(COC(=O)c2ccc(-c3nnc(-c4ccccc4)o3)cc2)o1 | inactive
98 | CC(/C=C/c1cccc([N+](=O)[O-])c1)=N\NC(=O)c1ccncc1 | inactive
99 | NC(=O)C1(N2CCCCC2)CCN(C2CC(=O)N(CCc3ccccc3)C2=O)CC1 (configuration not stated) | inactive
100 | COC(CNC(=O)c1ccc2c3c(onc13)-c1ccccc1C2=O)OC | inactive
101 | O=[N+]([O-])c1cc(N=Nc2ccc3ccccc3c2)ccc1O | inactive
102 | CCCCCCOc1ccc(N2C(=O)CC(N3CCN(C(=O)c4ccco4)CC3)C2=O)cc1 (configuration not stated) | inactive
103 | O=C(Oc1ccccc1)c1ccc(NC(=O)c2ccco2)cc1 | inactive
104 | O=C(/C=C/Nc1ccccc1O)c1ccco1 | inactive
105 | Nc1nnc(SCCCC(=O)c2ccc(Br)cc2)s1 | inactive
106 | CC(=O)c1c(C)n(C)c2ccc(OC(=O)c3ccco3)cc12 | inactive
107 | COc1cc(OC)cc(OC(=O)c2ccc3c(=O)n4c(nc3c2)CCC4)c1 | inactive
108 | COc1ccc(N2C(=O)CC(Sc3nc4ccccc4s3)C2=O)cc1OC (configuration not stated) | inactive
109 | COc1ccc(C(=O)CCS(=O)(=O)c2ccc(C)cc2)cc1OC | inactive
110 | O=C(N/N=C/C=C/c1ccccc1)c1cccs1 | inactive
111 | O=C1Nc2ccc(Br)cc2/C1=C/C(=O)c1ccc2c(c1)OCO2 | inactive
112 | c1ccc(-c2nnc(SCc3nnc(-c4cccs4)o3)o2)cc1 | inactive
113 | CCOC(=O)Cc1nc2cc(Cl)ccc2o1 | inactive
114 | O=C1c2ccccc2CC1Sc1nnc(-c2ccncc2)o1 (configuration not stated) | inactive
115 | CCn1cc(C(=O)O)c(=O)c2cc(F)c(N3CCN(C(=S)NC(=O)c4ccccc4)CC3)cc21 | inactive
116 | O=C(COc1ccc(Cl)cc1)Nc1ccc(Cl)cn1 | inactive
117 | COc1cccc(COC(=O)CCNC(=O)c2ccc(Cl)cc2)c1OC | inactive
